# Screens as filed in PubChem BioAssay.
# VACV mCherry inh: vaccinia inhibition (mCherry reporter). Vaccinia virus mCherry reporter infection, fluorescence. Potency, µM (doses to about 36.5 µM), for the others: top-dose activity change, negative = inhibition, most hits filed as inhibitors. hit rate 0.63% among 310,000. AID 720579; calls by dose curve; tested in A549 cells; also: potency is read from the fitted curve at half-maximal effect; nearly all actives have a fitted effect of over 35% in size
# FMDV antiviral: blocks foot and mouth disease virus; FMDV antiviral cell-based qHTS; Potency, µM (highest dose often 57.9 µM), for inactives: top-dose activity change, negative = inhibition, usual class: inhibitors; hit rate 1.2% among 410,000; calls by dose curve; tested in HEK293T cells; also: read-out not given here; potency is read from the fitted curve at half-maximal effect; nearly all actives have a fitted effect of over 45% in size
# Marburg entry inh: blocks Marburg virus binding to or entry into cells; AID 540276; Marburg virus pseudotyped entry inhibition, cell reporter; Potency, µM (titrated, usually from 37.8 µM), for the others: at the highest dose activity change, negative = inhibition, hits mostly inhibitors; hit rate 1.8% among 300,000; calls by dose curve; tested in HEK293 cells; also: potency is read from the fitted curve at half-maximal effect
# VACV Venus inh: inhibitors of vaccinia virus (Venus reporter); Vaccinia virus Venus reporter expression, fluorescence; Potency, µM (highest dose often 36.5 µM), without a hit: top-dose activity change, negative = inhibition, most hits filed as inhibitors; hit rate 0.46% among 330,000; AID 720580; calls by dose curve; tested in A549 cells; also: potency is read from the fitted curve at half-maximal effect; nearly all actives have a fitted effect of over 30% in size
# HCMV antiviral: human cytomegalovirus inhibition | HFF cells, HCMV-luciferase reporter, 72 h; hits give low values | activity change, negative = inhibition, % at 57.5 µM | hit rate 4.5% among 410,000; in the data active = activity change below about -60%; inconclusive = no clear call, values can overlap the other calls; inactive = above about -39%
#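 Cell-based, HFFs, 1000 cells/well, 16 h 37C; cpds in DMSO + HCMV-luc, MOI 1 PFU/cell; 72 h 37C; OneGlo luminescence after 5 min RT; norm. to buffer vs Salinomycin 10uM.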
# Lassa entry inh: Lassa virus entry inhibition; Lassa virus pseudotype entry inhibition, cell reporter; Potency, µM (titrated, usually from 37.9 µM), inactives show at the top dose activity change, negative = inhibition, actives largely listed as inhibitors; hit rate 1.2% among 300,000; calls by dose curve; tested in HEK293 cells; also: potency is read from the fitted curve at half-maximal effect; nearly all actives have a fitted effect of over 50% in size
# Starred values were filed as active, the others as inactive; i = inactive; ? = inconclusive; . = no result given; [ ] = remark or other dose. Hits are enriched below; roughly 6.5% of the tested compounds scored in any of these assays. % is scaled to controls: 0 for no effect and ±100 for the full control effect.
SMILES,VACV mCherry inh,FMDV antiviral,Marburg entry inh,VACV Venus inh,HCMV antiviral,Lassa entry inh
COc1ccc(OC)c(-c2ccnc(-n3ncc(C(=O)N(C)CCO)c3C3CC3)n2)c1,-6%,34%,.,-7%,.,.
Cc1ccccc1-n1c(SCC(=O)NC(N)=O)nc2sc(-c3ccccc3)cc2c1=O,?,-7%,?,-28%,-71*,-4%
CCn1ncc(CN2CCCC(C(=O)c3cccc(OC(C)C)c3)C2)c1C (configuration not stated),.,-19%,.,.,-3,.
CC(=O)c1ccc(OCC(=O)N(C2CCCCC2)C2CCS(=O)(=O)C2)cc1 (configuration not stated),i,-6%,1%,-18%,-7,-2%
Cc1cc(C)n(-c2ccc(C(=O)Nc3ccc(N4CCOCC4)cc3)cc2)n1,.,4%,2%,?,-32,4%
O=[N+]([O-])c1ccc(NN=Cc2ccccc2O)nc1,?,65%,?,?,-98*,?
O=C(Nc1c(F)cccc1F)c1cnc(N2CCN(c3ccccn3)CC2)c2ccccc12,.,13µM*,?,.,?,?
C#CCOCCOCCOCCNc1nc(N2CCN(C(=O)CCCCCCCCCCNC(=O)[C@H](CCCCN)n3cc(CCO)nn3)CC2)nc(N2CCN(C(=O)CCCCCCCCCCNC(=O)[C@H](CCCCN)n3cc(CCO)nn3)CC2)n1,i,-11%,.,?,.,.
Cc1cccc2nc(-c3cccnc3)c(Nc3ccccc3)n12,?,32µM*,?,-12%,-74*,?
CCn1c(SCC(=O)Nc2cccc(C)c2)nc2ccccc2c1=O,5%,-6%,?,-2%,-32,-22%[46.1 µM]
COc1cc2c(cc1OC)CN(c1ccc3ccccc3n1)CC2,?,-23%,-19%[46.1 µM],?,-5,28%
COC(=O)Cn1cc(C(=O)OC)cc(Br)c1=O,.,-5%,8%,-7%,-6,6%
CC(C)(C)C(=O)Nc1ccc(-c2nc3ccccc3c(=O)o2)cc1,-3%,4.5µM*,?,-18%,-64*,?
CC(=O)N(Cc1ccc2c(c1)OCO2)Cc1cc2ccc(C)cc2nc1-c1cccc(C)c1,-12%,-3%,.,27%,.,.
CCN(CC)S(=O)(=O)c1cc(NC(=O)Cn2ncc(Cl)c(Cl)c2=O)ccc1C,?,-93%,.,?,-79*,.
COc1ccc(OCC(=O)N2CCc3c([nH]c4ccccc34)C2c2ccccn2)cc1 (configuration not stated),-5%,-8%,.,-13%,-70*,.
NC(=S)N/N=C1\CCOc2ccc(Cl)cc21,.,-18%,.,.,-104*,.
Nc1c2ccccc2nc2ccccc12,?,?,?,10µM*,-99*,?
CCc1ccccc1NC(=O)CN(C)C(=O)Cn1cnc2ccc(Cl)cc2c1=O,-9%,-26%,1%,-25%,0,-1%
COc1ccc2nc(Nc3nc(CSc4nnnn4-c4ccccc4)cc(=O)[nH]3)nc(C)c2c1,.,15%,1%,.,-10,0%
COc1ccc(OC)c(NC(=O)NCCc2c[nH]c3ccccc23)c1,.,2%,.,.,-87*,.
Cn1cccc1C(=O)Nc1nc(-c2ccccn2)cs1,.,-16%,?,.,-88*,?
CC(=O)Nc1ccc(N2C(C(C)=O)=NN(c3ccc(Cl)cc3)C2c2sccc2C)cc1 (configuration not stated),.,?,21µM*,.,10,?
CC(=O)Nc1ccc(-n2cc(-c3ccccc3)[nH]c2=S)cc1,i,10%,.,0%,32,.
Cc1ccc2c(c1)N(CC(=O)NCc1ccccc1Br)C(=O)c1cccnc1O2,i,-5%,.,-18%,0,?
SMILES,VACV mCherry inh,FMDV antiviral,Marburg entry inh,VACV Venus inh,HCMV antiviral,Lassa entry inh
O=C([C@@H]1C[C@@H](Sc2nc3ccccc3[nH]2)CN1Cc1c(F)cccc1F)N1CCOCC1,-4%,-14%,.,-13%,.,.
CCOc1ccc(CNC(=O)c2cc(=O)[nH]c3ccc(S(=O)(=O)N4CCCC4)cc23)cc1,-8%,-14%,.,1%,?,26%[46.1 µM]
COc1cccc(/C=C2/SC(=S)N(CCCC(=O)Nc3ccc(O)cc3)C2=O)c1,.,26%,.,.,-99*,.
O=C(NNc1c([N+](=O)[O-])cc(C(F)(F)F)cc1[N+](=O)[O-])c1ccco1,.,32µM*,.,.,-11,.
C/C(=N/NC(=O)CNC(=O)C1COc2ccccc2O1)c1ccc2c(c1)OCCO2 (configuration not stated),0%,0%,1%[46.1 µM],-2%,-73*,-2%
O=S(=O)(NC1CCN(S(=O)(=O)c2c(F)cccc2F)C1)c1ccc2c(c1)OCCO2 (configuration not stated),.,15%,.,.,-78*,.
O=C1N/C(=N\N=C\c2ccccn2)SC1Cc1cccc(SC(F)F)c1 (configuration not stated),-12%,-17%,?,-10%,-99*,?
COC(=O)c1ccc(COc2cc(O)c3c(c2)OC(C)(C)CC3=O)cc1,-17%,-21%,-9%,-10%,-8,-6%
Cc1ccc(NC2=Nc3ccccc3CC2)cc1,.,-41%,7.9µM*,-18%,29,?
COc1cc(C)c(CN2CCC3(CCC(CNC(=O)c4ccnn4C)O3)CC2)cc1C (configuration not stated),i,2%,.,-14%,.,.
O=C(C#Cc1ccccc1)Nc1ccc(F)cc1,?,11%,?,?,-102*,?
CC1(C)CC(=O)c2cc(-c3nc(-c4ccc(Br)cc4)cs3)c(=O)n(-c3ccccc3)c2C1,-2%,-13%,0%[46.1 µM],-7%,-10,1%[46.1 µM]
CC(=O)Nc1ccccc1OCC(=O)NC(C)c1ccccc1 (configuration not stated),.,3%,0%,.,76,-3%
COc1cccc([C@H]2Oc3ccc(OC)cc3C(=NOC[C@@H](C)[C@H](OCc3ccccc3)C(C)C)[C@H]2O)c1,.,.,10%[14.2 µM],.,.,.
COC(=O)C1=C(C)N(Cc2ccc(C(F)(F)F)cc2)C(=NCc2ccccc2)NC1c1cccc(Cl)c1 (configuration not stated),.,.,.,.,-100*,.
CC1=C(C(=O)Nc2ccccc2)C(c2cccnc2)n2nc(SCc3ccccc3Cl)nc2N1 (configuration not stated),-16%,-19%,6%[46.1 µM],-11%,-2,13%[46.1 µM]
COC(=O)C1=C(C)N(Cc2ccccc2)C(=NCc2cccc(C(F)(F)F)c2)N[C@H]1c1cccc(F)c1,?,40µM*,.,13µM*,-98*,.
CSc1ccc(CNC(=O)Cc2csc3ccccc23)cc1,-1%,16%,4%[46.1 µM],-1%,148,25%[46.1 µM]
COc1ccc(Cl)cc1NC(=O)CCCn1c(C)c2cnn(-c3ccccc3)c(=O)c2c1C,-1%,-28%,-25%[46.1 µM],-9%,-10,-1%[46.1 µM]
